An excerpt weighted towards active compounds, which were near 4.8% of everything screened.
Caspase-1 inhib: blocks human caspase-1 allosterically or competitively; P29466; Caspase-1 enzyme, Ac-WEHD-AFC fluorogenic rate; Potency, µM (doses to about 57.5 µM), usual class: inhibitors; 75,000 tested, 0.03% active; AID 900
ERK AVP block: blocks ERK signaling stimulated by vasopressin; HEK293-V1b, vasopressin-stimulated pERK AlphaScreen; Potency, µM (titrated, usually from 57.5 µM), hits mostly inhibitors; 72,000 tested, 0.99% active; AID 995; note: nearly all actives have a fitted effect of over 55% in size
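Overnight-seeded V1b-HEK293 cells in 1% FBS got compound, then vasopressin (25 nM final, 5 min, 37C), then lysis buffer. AlphaScreen detection of phospho-ERK; activity normalized to basal and full-stimulation controls.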
ALOX15 inhib: inhibitors of human 15-lipoxygenase (ALOX15); 74,000 tested, 1.4% active; P16050; Potency, µM (titrated, usually from 57.1 µM), usual class: inhibitors; purified 15hLO-1, xylenol orange hydroperoxide absorbance; note: nearly all actives have a fitted effect of over 55% in size
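Compounds were preincubated 15 min at room temperature with 40 nM purified human enzyme (25 mM Hepes pH 7.5, 0.01% Triton X-100); 50 uM arachidonic acid reacted 6 min. Fe-xylenol orange detection, 30 min, absorbance ratio 573/405 nm.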
HEK293 cAMP cs: parental HEK293 cAMP activation (counter-screen); parental HEK293 CNG cAMP sensor, membrane potential fluorescence; Potency, µM (titrated, usually from 57.1 µM), actives largely listed as activators; 73,000 tested, 2.5% active; note: nearly all actives have a fitted effect of over 55% in size
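Parental HEK 293 cells stably expressing a modified CNG channel (no TSHR) report cAMP rise as membrane depolarization. Membrane potential dye with 100 uM RO 20-1724 was loaded for 60 min at room temperature, then compound added for 30 min; fluorescence read at 590 nm.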
TSHR ag: TSH receptor (human) agonism; Potency, µM (top dose mostly 57.1 µM), hits mostly activators; 73,000 tested, 0.48% active; AID 926; P16473; HEK293-CNG-TSHR cells (CNG channel as cAMP sensor), membrane potential dye, cAMP; active = well fitted activation curve with a large enough effect in the main read-out, with a control signal flat, not every such curve was filed as active; inconclusive = small, poorly fitted or top-dose-only effect, or a change in a side signal; inactive = no such curve, though single readings can be large or run the other way; reference of the percent scale not stated here;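 note: the control signal comes from parental cells without the receptor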
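HEK 293 cells stably expressing TSHR and a modified CNG channel, with CNG-only parental cells as counterscreen, were preloaded 60 min at room temperature with membrane potential dye containing 100 uM RO 20-1724. Compound exposure was 30 min, and depolarization was read as fluorescence at 590 nm.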
Casp7 inh: caspase-7 (human) inhibition, allosteric or competitive | P55210 | recombinant caspase-7, Ac-DEVD-AFC fluorescence rate | Potency, µM (highest dose often 57.5 µM), most hits filed as inhibitors | 75,000 tested, 0.02% active | AID 889; active = well fitted inhibition curve with a large enough effect in the main read-out, with a control signal flat, not every such curve was filed as active; inconclusive = small, poorly fitted or top-dose-only effect, or a change in a side signal
Large screens that a line does not name were inactive; ! = not confirmed by another sample. Unless noted, calls come from the whole dose curve; as a rule, active = well fitted curve in the direction sought with a large enough effect; inconclusive = small, poorly fitted or top-dose-only effect, or another doubt; inactive = no such curve, though single readings can be large; an effect the other way counts as inactive or inconclusive.

COc1ccc(OC)c2c(C)cc(N3CCN(C(=O)c4ccc(F)cc4)CC3)nc12	ERK AVP block 32µM
Cc1c(C(=O)O)c(O)cc2c1C(=O)c1c(O)c([C@@H]3O[C@H](CO)[C@@H](O)[C@H](O)[C@@H]3O)c(O)c(O)c1C2=O	none (no result: Caspase-1 inhib, ERK AVP block, ALOX15 inhib, Casp7 inh)
Cc1cc(O)c(-c2cc(O)c(C)cc2O)cc1O	ALOX15 inhib 1.58µM
COc1ccc2[nH]cc(CCNc3nc(-c4ccccc4OC)nc4ccccc34)c2c1	ERK AVP block inconclusive, ALOX15 inhib inconclusive
O=C(Nc1cccc(Cl)c1N1CCCC1)c1ccc(Br)o1	HEK293 cAMP cs 25.1µM, TSHR ag inconclusive
O=C(c1ccco1)N1CCC2(CC1)CCN(c1ccccc1)CC2	none
O=C(O)c1ccccc1N[C@H](c1ccccc1)c1ccc2cccnc2c1O	none
NC(=O)c1cccc2c3c([nH]c12)CCCC3	ERK AVP block inconclusive, ALOX15 inhib 3.16µM, Casp7 inh inconclusive (no result: Caspase-1 inhib)
CCCCCCC(=O)N1CCC(c2nc3c(nnn3Cc3ccccc3Cl)c(=O)[nH]2)CC1	ERK AVP block inconclusive, HEK293 cAMP cs inconclusive, TSHR ag inconclusive, Casp7 inh 13µM
c1ccc2cc(NCNc3ccc4ccccc4c3)ccc2c1	none
CSc1ncnc2c1ncn2CC(=O)[C@H]1CC[C@H]2[C@H]3CCC4=CC(=O)CC[C@@]4(C)[C@@H]3CC[C@@]12C	ERK AVP block 3.98µM
CC(=O)Nc1nonc1-c1nc2ccccc2n1CC1CC1	HEK293 cAMP cs inconclusive, TSHR ag inconclusive
CN[C@H](CC(=O)O)C(=O)O	TSHR ag 0.794µM!
COc1ccc(CCn2c(C)cc(C(=O)CSc3nnnn3C)c2C)cc1	HEK293 cAMP cs inconclusive, TSHR ag inconclusive
COC(=O)N1CCC[C@@]2(CCN(C(c3ccccc3)c3ccccc3)C2)C1	HEK293 cAMP cs 7.94µM, TSHR ag inconclusive
Cc1ccc(NC(=O)c2cc(-c3ccco3)on2)cc1C	none
CCOc1ccc(NC(=O)c2oc3ccccc3c2NC(=O)C(C)C)cc1	HEK293 cAMP cs inconclusive, TSHR ag inconclusive
CN(C)Cc1ccccc1-c1cncnc1NC1CC1	none
N#CCCCSc1nnc(CSc2nc3ccccc3s2)n1-c1ccccc1	ERK AVP block 25.1µM, HEK293 cAMP cs inconclusive, TSHR ag inconclusive
N=c1c(C(=O)NCc2ccco2)cc2c(=O)n3ccccc3nc2n1Cc1ccccc1	ERK AVP block inconclusive, ALOX15 inhib inconclusive, TSHR ag inconclusive, Casp7 inh inconclusive (no result: Caspase-1 inhib)
N#CCCCSc1nnc(-c2ccc(Cl)cc2)n1-c1ccccc1	HEK293 cAMP cs 25.1µM, TSHR ag inconclusive
COC(=O)[C@@]1(Cc2ccc(OC)cc2)[C@H]2c3cc(C(=O)N(C)C)n(Cc4ccccc4)c3C[C@H]2CN1C(=O)c1ccccc1	HEK293 cAMP cs 13µM, TSHR ag inconclusive (no result: ALOX15 inhib)
O=C1C2C3CCCC3=C3CCCC3C2C(=O)N1c1cccc(Cl)c1 (stereo not given)	ALOX15 inhib 10µM, HEK293 cAMP cs inconclusive, TSHR ag inconclusive
CCn1c(SCC(=O)Nc2cc(OC)ccc2OC)nnc1C1CCCCC1	HEK293 cAMP cs inconclusive, TSHR ag inconclusive
COc1ccc(Oc2ncc3nc(-c4cccc(C#N)c4)c(=O)n(Cc4cccc(OC)c4)c3n2)cc1	Caspase-1 inhib inconclusive, HEK293 cAMP cs 25.1µM, TSHR ag inconclusive
CC(C)c1ccc(CNc2ccc(N3CCOCC3)cc2)cc1	ERK AVP block inconclusive, ALOX15 inhib 7.9µM
CCn1c(SCC(=O)Nc2ccccc2N2CCCCC2)nc2c1c(=O)n(C)c(=O)n2C	HEK293 cAMP cs 15.8µM, TSHR ag inconclusive
COC(=O)[C@@]1(Cc2ccc(F)cc2)[C@H]2c3cc(C(=O)N(C)C)n(CCO)c3C[C@H]2CN1C(=O)c1ccccc1	none (no result: ALOX15 inhib)
COC(=O)[C@@]1(Cc2ccc(F)cc2)[C@H]2c3cc(C(=O)N(C)C)n(Cc4ccc(O)c(OC)c4)c3C[C@H]2CN1C(=O)c1ccccc1	HEK293 cAMP cs inconclusive, TSHR ag inconclusive (no result: ALOX15 inhib)

High-throughput results (PubChem)
